Source: PubChem BioAssay (National Center for Advancing Translational Sciences (NCATS))
CtBP-E1A blk: qHTS Assay for Inhibitors of the CtBP/E1A Interaction; AlphaScreen GST-E1A/His-CtBP binding, 1536-well; hits give low values; activity change, % (concentration not given with the values); 340,000 tested, 0.49% active; in the data active means activity change below about -65%; inconclusive means mostly about -30% to -63%
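GST-E1A and His-tagged CtBP (125 nM each as 5X stock) were preincubated with pin-transferred compound for 2 h at 37 °C in the dark, then glutathione donor and nickel acceptor beads were added for 1 h before AlphaScreen reading.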
IL-1B inflam inh: qHTS for Inhibitors of Inflammasome Signaling: IL-1-beta AlphaLISA Primary Screen; THP-1 LPS/ATP IL-1B secretion, AlphaLISA, 16 h; hits give low values; activity change, % at 57.5 µM; 360,000 tested, 4.7% active; AID 743279, 2014; in the data active means activity change below about -50%; inconclusive means mostly about -30% to -49%
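Secreted IL-1B measured by AlphaLISA bead assay after 16 h compound exposure of THP-1 cells; compounds (final up to 57.5 uM) added 1 h before LPS (250 ng/mL) and ATP (1.25 mM) stimulation; lower signal means less secretion.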
DT40 TDP1 CPT: qHTS for Inhibitors of human tyrosyl-DNA phosphodiesterase 1 (TDP1): qHTS in cells in presence of CPT; chicken DT40 Tdp1-/-;hTDP1 cells + 20 nM CPT, ATP luminescence, 48 h; Potency, µM (titrated, usually from 46.2 µM), hits mostly inhibitors; 420,000 tested, 12% active; further: nearly all actives have a fitted effect of over 55% in size
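Chicken DT40 Tdp1-/- cells stably complemented with human TDP1 were seeded at 400 cells/well in medium containing 20 nM camptothecin, exposed to pin-transferred compounds, and grown at 37 °C for at least 48 hr. Viability was read as ATP luminescence.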
TDP1 inh: qHTS Assay for Inhibitors of Tyrosyl-DNA Phosphodiesterase (TDP1). Tyrosyl-DNA phosphodiesterase 1 (Homo sapiens), Q9NUW8. recombinant TDP1, AlphaScreen DNA substrate cleavage. Potency, µM (titrated, usually from 130 µM), usual class: inhibitors. 350,000 tested, 0.28% active. AID 485290, 2010; further: nearly all actives have a fitted effect of over 40% in size
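AlphaScreen read-out: signal falls as enzyme removes the 3' tyrosine-FITC from a 5'-biotinylated DNA oligo (15 nM, 5 min, RT). Enzyme was E. coli-made recombinant Tdp1 at 1 nM, exposed to compound for 15 min beforehand; beads 10 ug/ml, 10 min.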
DT40 TDP1 no CPT: qHTS for Inhibitors of human tyrosyl-DNA phosphodiesterase 1 (TDP1): qHTS in cells in absence of CPT | DT40 Tdp1-/- hTDP1 cells, no CPT, ATP luminescence, 48 h | Potency, µM (top dose mostly 46.2 µM), actives largely listed as inhibitors | 420,000 tested, 15% active | AID 686978, 2013; further: nearly all actives have a fitted effect of over 55% in size
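Luminescent ATP content (CellTiter-Glo) served as the growth readout. Knockout chicken DT40 cells expressing human TDP1 were exposed to compounds without camptothecin for a minimum 48 hr at 37 °C.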
Six1-Eya2 blk: qHTS Assay for Inhibitors of the Six1/Eya2 Interaction. Homeobox protein SIX1 (Homo sapiens) + Protein phosphatase EYA2 (Homo sapiens), …. AlphaScreen GST-Six1/His-Eya2 binding, biochemical; hits give low values. activity change, % (no concentration beside the values). 360,000 tested, 0.56% active; in the data active means activity change below about -65%; inconclusive means mostly about -30% to -63%
Target sequence (O00167 whole entry, looked up): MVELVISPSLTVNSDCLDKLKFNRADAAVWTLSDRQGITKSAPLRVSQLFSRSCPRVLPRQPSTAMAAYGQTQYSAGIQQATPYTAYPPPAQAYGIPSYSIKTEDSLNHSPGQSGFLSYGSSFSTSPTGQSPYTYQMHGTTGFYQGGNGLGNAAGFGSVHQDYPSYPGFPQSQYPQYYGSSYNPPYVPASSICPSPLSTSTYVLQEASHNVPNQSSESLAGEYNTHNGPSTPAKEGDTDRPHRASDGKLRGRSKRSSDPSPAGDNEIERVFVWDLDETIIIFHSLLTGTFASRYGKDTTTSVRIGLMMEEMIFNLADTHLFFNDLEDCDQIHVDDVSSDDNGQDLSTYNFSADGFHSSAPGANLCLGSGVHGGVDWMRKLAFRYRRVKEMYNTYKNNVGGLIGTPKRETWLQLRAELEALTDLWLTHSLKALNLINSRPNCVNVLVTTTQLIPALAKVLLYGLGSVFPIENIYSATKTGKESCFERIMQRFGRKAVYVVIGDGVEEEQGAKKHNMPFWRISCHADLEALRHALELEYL
Target sequence (Q15475 whole entry, looked up): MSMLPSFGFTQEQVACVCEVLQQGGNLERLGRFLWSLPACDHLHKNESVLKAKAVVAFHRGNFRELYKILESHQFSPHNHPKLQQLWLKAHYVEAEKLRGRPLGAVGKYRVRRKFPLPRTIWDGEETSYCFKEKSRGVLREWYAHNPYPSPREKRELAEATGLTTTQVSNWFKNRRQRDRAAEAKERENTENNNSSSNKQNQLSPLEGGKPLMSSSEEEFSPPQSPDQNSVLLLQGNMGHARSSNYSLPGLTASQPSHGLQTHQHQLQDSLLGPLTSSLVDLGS
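GST-Six1 + His-Eya2 (5X stock: 250/500 nM); Tris pH 8.0, 300 mM NaCl, 0.05% BSA, 0.02% Tween 20; GSH donor/Ni acceptor beads; 1 h 37 °C dark; AlphaScreen readout.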
A number is an active result; . = inactive; ? = inconclusive; / = no result given; ! = a repeat was not active; [ ] = remark or other dose. Only some compounds are listed: those with a hit (about 18% of all), similar ones and a draw of the others. Unless noted, the call rests on the fitted dose curve; in most records, active means well fitted curve in the direction sought with a large enough effect; inconclusive means small, poorly fitted or top-dose-only effect, or another doubt; inactive means no such curve, though single readings can be large; an effect the other way counts as inactive or inconclusive.

SMILES	CtBP-E1A blk	IL-1B inflam inh	DT40 TDP1 CPT	TDP1 inh	DT40 TDP1 no CPT	Six1-Eya2 blk
COc1cc2c(cc1OC)C(c1ccc3c(c1)OCO3)C1=C(CC(C)(C)CC1=O)N2 (stereo not drawn)	.	-54	?	.	?	.
CNc1ccc(/C=C/C(=O)c2cccc3ccccc23)cc1[N+](=O)[O-]	.	-91.8	16.4µM	.	16.4µM	.
O=C1/C(=C\c2ccc(Cl)c(Cl)c2)CN(C(=O)CCN2CCOCC2)C/C1=C/c1ccc(Cl)c(Cl)c1	.	-101	0.58µM	/	0.82µM	.
COc1ccccc1NCC(=O)n1nc(C)cc1C	.	.	.	.	.	.
COc1ccc(S(=O)(=O)NCc2cccnc2)cc1C(=O)N1CCCCC1	.	.	.	.	.	.
Cc1ccc(N/C=C/C(=O)c2sc(-c3ccccc3)nc2C)cc1	.	.	?	.	23µM	.
CCCCn1c(N)c(N(CCC(C)C)C(=O)c2cccc(S(=O)(=O)N3CCN(C)CC3)c2)c(=O)[nH]c1=O	.	.	.	/	.	.
CC(=O)c1cccc(NC(=O)c2ccc(N(Cc3ccc(C)cc3)S(C)(=O)=O)cc2)c1	.	.	16µM	.	?	.
CCS(=O)(=O)NC(C)C(c1cccs1)N1CCN(c2ccc(F)cc2)CC1 (stereo not drawn)	.	.	?	.	21µM	.
CCc1ccccc1NC(=O)C1CC(c2ccc(F)cc2)=NO1 (stereo not drawn)	.	.	.	.	.	.
COc1ccccc1NC(=O)CSc1nc(-c2ccccc2F)nc2cc(=O)[nH]n12	/	/	?	.	?	/
O=C(CCCOc1ccc(Cl)cc1Cl)N/N=C/c1ccccc1O	.	.	5.2µM	.	5.2µM	.
O=c1[nH]c2ccccc2n2c(-c3ccncc3)nnc12	?	.	.	.	.	?
COc1ccc2[nH]cc(CCCN3C(=O)c4ccccc4C3=O)c2c1	.	?	.	.	.	.
O=C1OCCN1/N=C/c1ccc([N+](=O)[O-])o1	.	.	13µM	.	15µM	.
Cc1ccc(S(=O)(=O)Nc2cccc(-c3ccc4nncn4n3)c2)cc1	.	.	1.84µM	.	2.31µM	.
Cc1ccc(C2c3[nH]c4ccccc4c3CCN2C(=O)CCC2CCCC2)cc1 (stereo not drawn)	/	/	16.4µM	.	?	/
O=C(NC1CCCC1)C(c1ccncc1)N(Cc1ccccc1F)C(=O)c1csnn1 (stereo not drawn)	.	.	.	.	.	.
CC(=O)NC1(c2ccccc2)CCN(c2nc(C)cc(C)n2)CC1	.	.	.	.	.	.
CCCCN1C[C@H](Cc2ccccc2)[C@@H](CC(=O)Nc2ccccc2)C1=O	.	.	16µM	/	?	.
CN(c1ccc(C(=O)Nc2ccccn2)cc1)S(=O)(=O)c1ccccc1	/	.	.	.	.	.
C=C(C1=CCN(S(=O)C(C)(C)C)[C@H]1CCO)c1ccccc1 (stereo partly drawn)	.	.	13µM	/	?	.
COc1ccc(CN2C(=O)C(CC(=O)NC(c3ccccc3)c3ccccc3)CC(C(=O)N(C)C)=C2C)cc1 (stereo not drawn)	.	.	?	/	?	.
O=C(CSCCO)Nc1nccs1	.	.	.	.	.	.
CC1=CC(C/C(C)=C/COc2ccc3ccc(=O)oc3c2)OC1=O (stereo not drawn)	.	.	?	/	?	.
SMILES	CtBP-E1A blk	IL-1B inflam inh	DT40 TDP1 CPT	TDP1 inh	DT40 TDP1 no CPT	Six1-Eya2 blk
COc1ccc(CNc2nc(NCc3ccc(OC)c(OC)c3)n(C(=O)c3cccs3)n2)cc1OC	.	?	16µM	.	15µM	.
O=C(NCC1CCC2(CCN(Cc3cccc4cccnc34)CC2)O1)c1ccco1 (stereo not drawn)	/	/	.	/	.	/
N=c1c(C(=O)NCc2ccccc2)cc2c(=O)n3ccccc3nc2n1Cc1ccco1	.	?	?	.	?	.
COc1ccc(C(=O)NCCn2cc(SCC(=O)Nc3ccc4c(c3)OCCO4)c3ccccc32)cc1	/	/	?	.	21µM	/
CC(=O)Nc1ccc(S(=O)(=O)NNc2cccc(C)c2)cc1	.	.	23µM	/	?	.
CCCN(CC(=O)Nc1ccccc1OC)C(=O)CNC(=O)c1ccc(C)s1	.	.	.	/	.	.
CS(=O)(=O)N1CCCC(C(=O)N2CCN(c3cccc(Cl)c3)CC2)C1 (stereo not drawn)	.	.	21µM	.	?	.
CC1CCN(CC(=O)N2CCCc3c2c(=O)oc2ccc(OCc4ccccc4)cc32)CC1	.	.	?	.	13µM!	.
O=C(COC(=O)COc1ccccc1)Nc1ccc(Cl)cn1	.	.	.	.	.	.
CCOc1ccc(Cn2c(CNS(=O)(=O)c3cccc(Cl)c3)nc3cccnc32)cc1	/	/	?	.	?	/
Cc1cc2ccccc2n1CCNC(=O)c1ccccc1F	/	/	?	.	16.4µM	/
COc1ccc2nc(N3CCOCC3)cc(C)c2c1	.	.	.	.	.	.
Cc1ccc(/C=C2/C(=O)c3ccc(C(=O)O)cc3C2=O)o1	.	.	.	3.5µM	.	?
CC(=O)N1CCN(C(=O)CCN(c2ccccc2)S(=O)(=O)c2ccc(C)cc2)CC1	.	.	.	.	.	.
CC1CN(S(=O)(=O)c2cccc(C(=O)OCC(=O)c3cccs3)c2)CC(C)O1 (stereo not drawn)	.	.	.	.	.	.
Cc1cc2ccccc2n1CCNC(=O)c1ccc(Br)o1	.	.	.	/	29.1µM	.
NC(=O)c1ncc(C(F)(F)F)cc1Oc1cccc(F)c1	.	.	.	.	.	.
CC1CCN(CCCNC(=O)CN2C(=O)CSc3ccc(S(=O)(=O)N4CCC(C)CC4)cc32)CC1	/	?	?	.	14.6µM	.
Cc1nc([N+](=O)[O-])c(Br)n1CC(=O)c1ccccc1	.	?	18.4µM	.	8.2µM	.
CCC(C)Sc1cccc(-c2nc3ccc(C)cn3c2NCc2ccccc2)c1 (stereo not drawn)	.	-104.0!	16.4µM	.	20.6µM	.
COc1cccc(C(c2nnnn2-c2c(C)cccc2C)N2CCN(C/C=C/c3ccccc3)CC2)c1OC (stereo not drawn)	?	.	?	/	?	.
Cc1ccc(-n2nnc(-c3nc(-c4cccs4)no3)c2N)c(C)c1	/	/	.	.	.	/
